The values that follow come from paper PMC11062922 (Nature Chemical Biology, 2023).

Common to all, as to parameters: species or system human, MV4-11 + K-562 + COLO205 + SK-N-BE2 + OVCAR-8
In one test the test system is STK26. The settings on record: read-out: apparent Kd, compound concentrations: 100 nM and 1000 nM (sheet 'Samples'), n = 1.
The subject of the next test is ACAD11. The settings on record: read-out: apparent Kd, n = 1.
Another test deals with JAK2. The settings on record: read-out: apparent Kd, n = 1.
A further test concerns MAPKAPK2. The conditions noted are these: read-out: apparent Kd; compound concentrations:100 nM and 1000 nM (sheet 'Samples'); n = 1.
In the next test the test system is NLK. The conditions noted are these: read-out: apparent Kd, n = 1.
In a further test the test system is CDK6. The settings on record: read-out: apparent Kd, n = 1.
The subject of the next test is JAK1. The conditions noted are these: read-out: apparent Kd, n = 1.
Another test has as its system MAP4K1. The conditions noted are these: read-out: apparent Kd, compound concentrations: 100 nM and 1000 nM (sheet 'Samples'), n = 1.
The next test has as its system IRAK4. The settings on record: read-out: apparent Kd, n = 1.
The test system of a further test is PIK3CA. The settings on record: read-out: apparent Kd, n = 1.
The test system of a further test is ATR. The settings on record: read-out: apparent Kd, n = 1.
The next test concerns T1, DJA1.
T1 construct: gene DNAJA1
The conditions noted are these: read-out: apparent Kd, n = 1.

The subject of a further test is FRK. The settings on record: read-out: apparent Kd; compound concentrations: 100 nM and 1000 nM (sheet 'Samples'), CATDS: 1.6945625051929199E-2; n = 1.
The test system of a further test is MAP2K1. The settings on record: read-out: apparent Kd, n = 1.
In a further test the test system is CDC7. The conditions noted are these: read-out: apparent Kd, n = 1.
Another test deals with NQO2. The conditions noted are these: read-out: apparent Kd, n = 1.
For another test, the system named is ULK3. The conditions noted are these: read-out: apparent Kd, n = 1.
The next test relates to CDK5. The conditions noted are these: read-out: apparent Kd; compound concentrations: 100 nM and 1000 nM (sheet 'Samples'), CATDS: 6.6467271298615597E-3; n = 1.
A further test deals with PRKCB. The conditions noted are these: read-out: apparent Kd; compound concentrations: 100 nM and 1000 nM (sheet 'Samples'), CATDS: 6.2704651327109501E-3; n = 1.
Where [1] appears, read: compound concentrations:100 nM and 1000 nM (sheet 'Samples').

Where two headings read alike, the source gives them in different places.

For `COc1cc(Nc2nccc(-c3cnn4ncccc34)n2)cc(OC)c1` [GW801372X], the potency estimated from few doses in the test on STK26 (CATDS: 1.6966130459451799E-2) was 2340 nM.

Regarding `CS(=O)(=O)CCn1c(=O)c(Oc2ccc(F)cc2F)cc2cnc(NC3CCOCC3)nc21` [RO5027956-000], the potency estimated from few doses in the test on ACAD11 (setting [1]) was 1690 nM; in the test with JAK2 (setting [1]) it was 65.6 nM; in the test with MAPKAPK2, 15.9 nM; in the test on NLK (setting [1]), 55.9 nM.

Consider `CNCC#Cc1c(F)ccc2c1/C(=C/c1[nH]ccc1OC)C(=O)N2.Cl` [RO0281601-001], for which the potency estimated from few doses with CDK6 (compound concentrations: 100 nM and 1000 nM (sheet 'Samples'), CATDS: 2.2252804154739798E-2) was 1820 nM; in the test on JAK1 (compound concentrations: 100 nM and 1000 nM (sheet 'Samples'), CATDS: 3.3581024780386999E-2) it was 520 nM; with MAP4K1 (CATDS: 2.76705176427572E-2) it was 879 nM.

For the molecule `Cc1cccc(Nc2nc(N[C@H]3CCNC3)ncc2C(N)=O)c1.Cl` [GSK2197149A], the potency estimated from few doses in the test on IRAK4 (setting [1]) was 1570 nM; in the test with JAK1 (setting [1]), 1240 nM; in the test with PIK3CA (setting [1]) it was 110 nM.

As for `CCn1c(-c2cccnc2O)nc2cnccc21` [SB-736715], the potency estimated from few doses in the test with ATR (compound concentrations: 100 nM and 1000 nM (sheet 'Samples'), CATDS: 1.78741670317108E-2) is 919 nM; with DJA1 (compound concentrations: 100 nM and 1000 nM (sheet 'Samples'), CATDS: 1.9156343081097999E-2), 812 nM; with FRK, 1010 nM; in the test with IRAK4 (compound concentrations: 100 nM and 1000 nM (sheet 'Samples'), CATDS: 1.2053772539955101E-2) it was 2160 nM; in the test on MAP2K1 (compound concentrations: 100 nM and 1000 nM (sheet 'Samples'), CATDS: 1.2472945477492101E-2), 1980 nM; in the test on NLK (compound concentrations: 100 nM and 1000 nM (sheet 'Samples'), CATDS: 1.3463251782528499E-2), 1640 nM. Besides, in the test on STK26 (CATDS: 1.4283028006721699E-2), the potency estimated from few doses was 1440 nM.

As to `Cc1cc(-c2ccnc(Nc3cccc(C#N)c3)n2)cc(C)c1O` [GSK1440913A], the potency estimated from few doses with ACAD11 (compound concentrations: 100 nM and 1000 nM (sheet 'Samples'), CATDS: 0.11808512095338899) is 425 nM.

For the molecule `CC(C)Oc1ccc2c(-c3ccnc(Nc4ccc(N5CCN(C)CC5)cc4)n3)cnn2n1` [GW696155X], the figures for the potency estimated from few doses in the test with CDC7 (setting [1]), in the test on NQO2 (setting [1]) and in the test on ULK3 (setting [1]) were 1440 nM, 1060 nM and 290 nM, respectively.

Consider `CNc1cc(-c2ccc3c(N)n[nH]c3c2)nc(N)n1` [GSK2224810A], for which the potency estimated from few doses was 814 nM in the test with ATR (setting [1]), 1610 nM in the test on NLK (setting [1]) and 245 nM in the test on PIK3CA (setting [1]).

As for `c1cnn2ncc(-c3ccnc(Nc4ccc5c(c4)OCCO5)n3)c2c1` [GW806290X], the potency estimated from few doses with CDK6 (compound concentrations: 100 nM and 1000 nM (sheet 'Samples'), CATDS: 2.20968603607638E-2) is 1390 nM; in the test with MAP2K1 (compound concentrations: 100 nM and 1000 nM (sheet 'Samples'), CATDS: 2.0774102889224599E-2), 1730 nM.

With `CN(c1ccc(NC(=O)NCCN2CCOCC2)cc1)c1ccnc(Nc2ccc(CS(C)(=O)=O)cc2)n1.Cl` [GW830365A], in the test on PIK3CA (compound concentrations: 100 nM and 1000 nM (sheet 'Samples'), CATDS: 0.11596893366526), the potency estimated from few doses is 201 nM.

`CN(C)CC(O)COc1ccc(Nc2nccc(-c3cnn4nc(N5CCOCC5)ccc34)n2)cc1` (stereo not drawn) [GW767488X]: the potency estimated from few doses in the test on CDK6 (setting [1]) was 1050 nM; with IRAK4 (setting [1]) it was 1630 nM; in the test on NLK (setting [1]) it was 2180 nM; in the test with NQO2 (setting [1]), 1230 nM.

For the molecule `CS(=O)(=O)Nc1cccc(-c2ccc3c(NC(=O)C4CC4)n[nH]c3c2)c1` [SB-742864], the potency estimated from few doses in the test on DJA1 (compound concentrations: 100 nM and 1000 nM (sheet 'Samples'), CATDS: 0.110016860770891) is 1630 nM.

As for `COc1cc(Nc2nccc(N3CCC(NC(=O)c4cccc(NC(C)=O)c4)C3)n2)cc(OC)c1OC` (stereo not drawn) [GSK1379754A], the potency estimated from few doses with ULK3 (compound concentrations: 100 nM and 1000 nM (sheet 'Samples'), CATDS: 9.2169068852455793E-2) is 1390 nM.

For `NC(=O)c1cc(-c2ccccc2)cc2c(C3CCNCC3)c[nH]c12` [GSK301362A], in the test with DJA1 (setting [1]), the potency estimated from few doses is 1130 nM.

Take `COc1cc[nH]c1/C=C1\C(=O)Nc2ccc(F)c(C#CC3(O)CCNCC3)c21.Cl` [RO0282986-001]: the potency estimated from few doses in the test with DJA1 (compound concentrations: 100 nM and 1000 nM (sheet 'Samples'), CATDS: 9.7728158080224396E-3) is 1450 nM; in the test with IRAK4 (compound concentrations: 100 nM and 1000 nM (sheet 'Samples'), CATDS: 1.1177652842318E-2) it was 889 nM; with JAK1 (compound concentrations: 100 nM and 1000 nM (sheet 'Samples'), CATDS: 1.5080552204992799E-2), 391 nM; in the test with MAP2K1 (compound concentrations: 100 nM and 1000 nM (sheet 'Samples'), CATDS: 1.0458763538178499E-2) it was 1120 nM; in the test with MAP4K1 (CATDS: 1.0790478017061501E-2), 1000 nM; in the test on NQO2 (compound concentrations: 100 nM and 1000 nM (sheet 'Samples'), CATDS: 1.2433043587811299E-2) it was 644 nM.

Consider `O=C1N=C(NCc2cccs2)O/C1=C\c1ccc2ncccc2c1` [RO4624208-000], for which the potency estimated from few doses in the test on CDC7 (compound concentrations: 100 nM and 1000 nM (sheet 'Samples'), CATDS: 4.51819013017992E-2) was 2100 nM.

For `CNCc1ccc(-c2cc(-c3nc(-c4ccc(S(=O)(=O)C(C)C)cc4)cnc3N)on2)cc1` [VE-822], the potency estimated from few doses in the test on ACAD11 (setting [1]) was 321 nM; in the test on ATR (compound concentrations: 100 nM and 1000 nM (sheet 'Samples'), CATDS: 0.44999345055434797), 7.76 nM; in the test on MAP2K1 (setting [1]), 2120 nM.

As for `COC(=O)c1cccc(NC(=O)NC2CCN(c3ccnc(Nc4cc(OC)c(OC)c(OC)c4)n3)C2)c1` (stereo not drawn) [GSK1379767A], in the test with MAP2K1 (compound concentrations: 100 nM and 1000 nM (sheet 'Samples'), CATDS: 9.4958067467462701E-2), the potency estimated from few doses is 2010 nM.

As for `Cc1ccccc1C1=C(c2cn(C)c3ccccc23)C(=O)NC1=O` [RO0317612-000], in the test with DJA1 (compound concentrations: 100 nM and 1000 nM (sheet 'Samples'), CATDS: 0.15228633777300399), the potency estimated from few doses is 952 nM.

With `O=C(O)C(F)(F)F.O=C(O)C(F)(F)F.O=c1[nH]ccc2nc(N[C@@H]3CCCNC3)nc(Nc3ccc(S(=O)(=O)N4CCOCC4)cc3)c12.O=c1[nH]ccc2nc(N[C@@H]3CCCNC3)nc(Nc3ccc(S(=O)(=O)N4CCOCC4)cc3)c12` [GSK2177277A], the potency estimated from few doses was 14.6 nM in the test on CDC7 (compound concentrations: 100 nM and 1000 nM (sheet 'Samples'), CATDS: 4.24338957308735E-2); 1280 nM with CDK5; 1850 nM with DJA1 (compound concentrations: 100 nM and 1000 nM (sheet 'Samples'), CATDS: 6.2286028327955796E-3); 12.1 nM in the test on JAK2 (compound concentrations: 100 nM and 1000 nM (sheet 'Samples'), CATDS: 4.8200913683498499E-2); 34.1 nM in the test on MAP4K1 (CATDS: 2.52445457055663E-2); 1770 nM with PRKCB. Also, in the test with ULK3 (compound concentrations: 100 nM and 1000 nM (sheet 'Samples'), CATDS: 1.28018633148979E-2), the potency estimated from few doses was 140 nM.
